# Most compounds without a hit are left out; they make up all but 2.6% or so of the library.
# eIF4H FP inh: inhibitors of RNA binding by human eIF4H; 290,000 tested, 0.94% active; eIF4H fluorescence polarization binding assay; Q15056; inhibition, % at 35 µM;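 also: calls also rest on retests at 20 µM and on dose response follow-up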
# A3A deaminase: inhibitors of human APOBEC3A DNA deaminase | inhibition, % at 20 µM | AID 493011 | recombinant A3A, FAM/TAMRA ssDNA deamination fluorescence | P31941 | 330,000 tested, 0.41% active;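 active = at least 40% inhibition at 20 µM here, with at most 30% in a related deaminase screen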;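 also: plate controls were A3A with DMSO for no effect and wells lacking A3A enzyme for full effect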
# Target sequence (P31941 whole entry, looked up): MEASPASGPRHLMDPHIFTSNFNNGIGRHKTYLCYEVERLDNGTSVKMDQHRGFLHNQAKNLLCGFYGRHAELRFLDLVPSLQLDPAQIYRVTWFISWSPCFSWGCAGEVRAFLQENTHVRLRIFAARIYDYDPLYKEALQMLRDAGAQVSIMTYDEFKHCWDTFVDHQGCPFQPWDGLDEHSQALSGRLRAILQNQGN
# PABP FP inh: blocks human PABP binding to poly(A) RNA; P11940; calls only at 35 µM; fluorescence polarization; AID 2014; 290,000 tested, 1% active;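 also: calls also rest on retests at 20 µM and on dose response follow-up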
# PABP1 MLLE inh: blocks PAM2 peptide binding to the PABP1 MLLE domain; P11940; GST-MLLE / FITC-PAM2 fluorescence polarization; inhibition, % at 20 µM; 360,000 tested, 0.36% active; AID 588489; in the data active = inhibition above about 35%, passing the limit was not always enough;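 also: plate controls were DMSO wells with GST-MLLE for no effect and wells lacking GST-MLLE protein for full effect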
# A3G deaminase: inhibitors of human APOBEC3G DNA deaminase; Q9HC16; 330,000 tested, 0.28% active; inhibition, % at 20 µM; AID 493012; recombinant A3G, ssDNA deamination FAM/TAMRA fluorescence;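 active = inhibition of at least 40% at 20 µM, with no more than 30% in the related APOBEC3A deaminase screen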;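 also: plate controls were DMSO wells with A3G for no effect and wells lacking A3G enzyme for full effect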
# Target sequence (Q9HC16 whole entry, looked up): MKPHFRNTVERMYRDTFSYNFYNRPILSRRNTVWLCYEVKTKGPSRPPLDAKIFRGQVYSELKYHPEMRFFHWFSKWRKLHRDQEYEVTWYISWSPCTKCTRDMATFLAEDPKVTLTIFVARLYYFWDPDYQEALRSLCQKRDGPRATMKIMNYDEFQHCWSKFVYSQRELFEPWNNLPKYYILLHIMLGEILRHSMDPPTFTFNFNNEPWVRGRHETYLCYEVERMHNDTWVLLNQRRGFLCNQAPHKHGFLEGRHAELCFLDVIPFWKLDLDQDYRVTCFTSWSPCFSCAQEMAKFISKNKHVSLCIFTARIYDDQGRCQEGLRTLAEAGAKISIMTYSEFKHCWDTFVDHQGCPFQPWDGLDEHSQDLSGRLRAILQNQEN
# PHOSPHO1 inh: PHOSPHO1 (human) inhibition; recombinant PHOSPHO1, absorbance phosphatase assay; 290,000 tested, 1.1% active; AID 1565; inhibition, % at 13.3 µM; in the data active = inhibition above about 60%
# A3A conf: confirmation of human APOBEC3A DNA deaminase inhibitors; inhibition, % at 20 µM; AID 493151; shares compounds with A3A deaminase; 1,400 tested, 63% active; recombinant A3A, ssDNA deaminase UDG fluorescence assay;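 active = inhibition reaching a set limit, 80% of the first screen's cutoff, at 20 µM in any replicate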;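 also: plate controls were DMSO wells with A3A for no effect and wells lacking A3A enzyme for full effect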
# UDG A3A counter: UDG inhibition in APOBEC3A counter-screen | shares compounds with A3A deaminase | UDG counterscreen, FAM/TAMRA uracil oligo fluorescence | inhibition, % at 20 µM | 1,000 tested, under 10 active | AID 504714
# Active calls of the source: *; i = inactive; ? = inconclusive; · = no result given; + = active, no number. Unless noted, no rule for the calls is given here.
SMILES,eIF4H FP inh,A3A deaminase,PABP FP inh,PABP1 MLLE inh,A3G deaminase,PHOSPHO1 inh,A3A conf,others
CCSC1=NC(=O)/C(=C2/C=Cc3ccccc3N2CC)S1,-13.8,40.3*,i,-135.4,21.4,-29.3,17.9,
CC12CC(O)C3c4ccc(O)cc4CCC3C1CC/C2=N\O (centres undefined),-16.8,51.2*,i,0.5,-13.0,36.0,0.6,UDG A3A counter=1.5
Cc1c(Cl)cccc1NC(=O)CNC(=O)c1ccc2c(c1)OCCO2,·,51.4*,·,-106.8,8.5,·,40.9*,UDG A3A counter=1.9
CC(=O)Nc1ccc(S(=O)(=O)Nc2nc3ccccc3nc2Sc2nncn2C)cc1,?,-4.8,?,56.3,-11.8,54.3,·,
CCc1ccc(OCCCCN(C)Cc2ccccc2)cc1,17.4,-4.4,i,1.1,-2.7,3.1,·,
Cc1nnc(SCC(=O)N2N=C(c3ccc(Cl)cc3)CC2c2ccco2)[nH]c1=O (centres undefined),22.9,49.6*,i,-35.8,13.1,2.0,10.2*,UDG A3A counter=-1.6
S=c1[nH]nc(-c2cccnc2)o1,-11.7,0.6,i,-113.4,-2.4,89.5*,·,
CCN(C(=O)COC(=O)c1cnc(C)cn1)c1c(N)n(Cc2ccccc2)c(=O)[nH]c1=O,·,-2.8,·,8.0,-7.0,·,·,
COc1cccc(/C=N/NC(=O)c2cnn(-c3ccccc3)c2N)c1,-4.2,-2.6,i,0.9,-8.6,36.4,·,
COC(=O)[C@H](C(C)C)N(Cc1ccccc1)S(=O)(=O)CCN1CCN(c2ccccc2)CC1,·,2.1,·,-2.4,0.6,·,·,
CCN1C(=NCc2cc(OC)c(OC)c(OC)c2)N[C@@H](c2ccccc2)C(C(=O)OC)=C1C,·,44.5*,·,-108.7,10.9,·,67.7*,UDG A3A counter=0.1
CC(C)C1CC(CCNCc2ccc(N(C)C)cc2)(c2ccccc2)CCO1 (centres undefined),7.9,-1.7,i,-2.8,-1.5,-6.4,·,
CC(=O)Nc1ccc(NC(=O)N2CCOCC2)cc1,·,·,·,9.8,·,·,·,
COc1ccc(-n2c(=O)c3ccccc3n(CC(=O)OCc3ccccc3)c2=O)cc1OC,-8.4,0.4,i,-10.3,-5.2,8.4,·,
CCCCNC(=O)[C@H]1C[C@H]1[C@@H](O)[C@H](CO)NC(=O)[C@H](Cc1ccccc1)NC(=O)OC(C)(C)C,-4.3,66.1*,i,-4.9,-7.8,-1.7,-9.4,UDG A3A counter=-0.9
O=C(Nc1cccc(S(=O)(=O)N2CCOCC2)c1)C1=NN(c2ccccc2)C(=O)CC1,-8.6,-5.4,i,-1.5,-1.3,30.7,·,
O=C1ON=C(c2ccccc2[N+](=O)[O-])/C1=C/c1cccc([N+](=O)[O-])c1O,·,57.5*,·,-112.2,17.0,·,82.5*,UDG A3A counter=-0.8
c1ccc2c(NC3=NCCCCS3)cccc2c1,-2.4,-1.2,i,-1.6,-1.8,21.9,·,
C[n+]1ccccc1Nc1cc([N+](=O)[O-])ccc1N,8.3,63.4*,i,-120.1,18.9,-18.6,70.2*,UDG A3A counter=-0.8
COC(=O)c1cc(C(=O)OCC(=O)N2c3ccccc3NC(=O)C2(C)C)cc([N+](=O)[O-])c1,-2.2,96.9*,i,2.5,-6.0,-23.5,-3.3,UDG A3A counter=-0.7
O=C1ON=C(c2ccc(Cl)c([N+](=O)[O-])c2)/C1=C/c1cccc([N+](=O)[O-])c1O,·,81.6*,·,-141.1,22.6,·,87.7*,UDG A3A counter=-3.4
CC[n+]1c(/C=C/c2ccc(OC)c(OC)c2)ccc2ccccc21,1.0,79.3*,+,-140.6,-13.5,13.8,93.3*,UDG A3A counter=0.5
CCOc1cccc(=O)c2c(C)n(CC(=O)c3ccccc3)c(C)c12,52.5,3.4,i,-27.3,-1.3,38.7,·,
CCC1Sc2ccc(S(=O)(=O)CCC(=O)N3CCc4ccccc43)cc2NC1=O (centres undefined),12.5,66.4*,i,9.4,-3.6,48.8,17.1,UDG A3A counter=6.8
CCN1C(=NCC2CC2)N[C@@H](c2ccccc2)C(C(=O)OC)=C1C,·,45.6*,·,-126.3,11.8,·,79.7*,UDG A3A counter=3.9
SMILES,eIF4H FP inh,A3A deaminase,PABP FP inh,PABP1 MLLE inh,A3G deaminase,PHOSPHO1 inh,A3A conf,others
COc1ccc(NC(=O)CCCSc2ccccc2)cc1,7.5,42.4*,i,-105.1,8.8,-30.0,7.0,
C=CC#CC1(O)CC(C)[N+](C)(C)CC1C (centres undefined),?,55.8*,?,-151.6,27.8,-144.0,70.7*,UDG A3A counter=-1.2
O=C(Nc1ccc2nc([C@H]3C[C@H](O)[C@@H](CO)O3)[nH]c2c1)NC(c1ccccc1)c1ccccc1,·,·,·,-7.3,·,·,·,
CN(C(=O)CO/N=C/c1ccc(OC(F)F)cc1)C1CCS(=O)(=O)C1 (centres undefined),9.0,0.4,i,-7.4,-0.2,32.2,·,
CN(C(=O)/C=C/c1ccco1)c1ccccc1C(=O)O,87.7,44.2*,i,14.1,10.2,1.8,22.3*,UDG A3A counter=-2.1
COc1cccc(N2CCN(C(=O)CCC(=O)c3ccc(Cl)s3)CC2)c1,·,-8.1,·,2.9,-9.4,·,·,
Cc1cc(C(=O)CSc2ncnc3ccccc23)c(C)n1C1CC1,·,-2.8,·,10.5,-8.4,·,·,
O=C(Cn1nnc(-c2ccccc2F)n1)NCc1ccco1,7.1,3.7,i,4.9,2.3,65.8*,·,
COCCCN1C(=O)c2ccc(C(=O)OCC(=O)NCc3cccc(OC)c3)cc2C1=O,·,0.6,·,-17.1,-0.3,·,·,
CCN1CCN(c2ccc(NC(=O)c3ccc(Cl)c(S(=O)(=O)N4CCCC4)c3)cc2)CC1,·,40.0*,·,-44.5,1.5,·,15.2,
CCOC(=O)C1=C(C)N=C2SC(C(=O)OC)=CC(=O)N2C1c1ccc(F)cc1 (centres undefined),-2.9,54.5*,i,-85.7,-8.9,50.0,-1.4,UDG A3A counter=-3.2
Cc1cccc(NC(=S)N2CCN(c3ccccc3F)CC2)c1C,1.6,-8.1,i,-91.3,-2.8,5.3,·,
O=C1C(Cl)=C(NC2CCCCC2)C(=O)N1Cc1ccccc1,-1.3,-2.4,i,-15.0,-4.1,-3.9,·,
O=C(O)c1cc(O)c2c(c1)[C@H]([C@H]1c3cc(C(=O)O)cc(O)c3C(=O)c3c(O[C@@H]4O[C@H](CO)[C@@H](O)[C@H](O)[C@H]4O)cccc31)c1cccc(OC3O[C@H](CO)[C@@H](O)[C@H](O)[C@H]3O)c1C2=O (some centres undefined),·,103.2,·,51.9*,95.7,·,·,
Cc1cc(/C=N/NC(=O)C(O)(c2ccccc2)c2ccccc2)c(C)n1-c1cccc(C(=O)O)c1,80.4,44.6*,i,-28.9,22.9,14.6,26.3,
O=C1CN(C(=O)CSc2nncs2)c2ccccc2N1,-0.3,44.2*,i,2.5,-3.1,32.0,-5.2,UDG A3A counter=-2.9
COc1ccc2oc(C(=O)OCC(=O)Nc3cccc(S(=O)(=O)N4CCOCC4)c3)c(C)c2c1,·,43.5*,·,-50.0,-1.7,·,14.8,UDG A3A counter=2.0
CCN(CC)C(=O)Cn1cc(SCC(=O)NC)c2ccccc21,-1.9,82.9*,i,-20.0,11.0,-5.3,0.9,
Cc1ccc(Cl)c2c1NC(=O)C2=O,·,4.5,·,-6.8,-1.9,·,·,
CCOC(=O)C1=C(C)N=C2SC(C(=O)OC)=CC(=O)N2C1c1cccc(OC)c1 (centres undefined),-5.9,-2.0,i,-132.4,-2.2,-104.5,·,
O=C(CSc1nnc(NC(=O)c2ccc3c(c2)OCO3)s1)NCc1ccco1,-1.3,88.0*,i,-16.2,-3.1,48.4,-2.2,UDG A3A counter=1.8
O=C(O)C1CCCCC1C(=O)Nc1cccc(Br)c1 (centres undefined),·,94.3*,·,-3.0,24.1,·,90.9*,

# Screening data (PubChem)
